A selection: hits, their analogues and other compounds. The true share with any hit is near 19%.
HT1080 IDH1KD tx: toxicity to HT-1080 IDH1 knockdown cells (counter line); HT-1080 IDH1 knockdown viability, ATP luminescence, 48 h; Potency, µM (top dose mostly 46.1 µM), inactives show top-dose activity, negative = toxicity, actives largely listed as cytotoxic; 2% of 360,000 active;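 also: potency is read from the fitted curve at half-maximal effect; 0% = DMSO wells and -100% = cell-free medium wells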
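Luminescent ATP read-out (CellTiter-Glo, 10 min at room temperature) after 48 h compound exposure at 37 °C gave viability of IDH1-knockdown HT-1080 cells. Activity was normalised to DMSO and cell-free wells, then fitted as concentration-response curves.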
TDP1 cell CPT: growth inhibition of DT40 Tdp1-/-;hTDP1 cells with camptothecin (screen for TDP1 inhibitors) | chicken DT40 Tdp1-/-;hTDP1 cells + 20 nM CPT, ATP luminescence, 48 h | Potency, µM (top dose mostly 46.2 µM), inactives show at the highest dose activity change, negative = growth inhibition, usual class: inhibitors | 12% of 420,000 active | AID 686979; also: potency is read from the fitted curve at half-maximal effect; nearly all actives have a fitted effect of over 55% in size
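Cell growth measured by CellTiter-Glo luminescence after a minimum 48 h, 37 C compound exposure with 20 nM CPT in Tdp1-knockout DT40 cells stably expressing hTDP1, seeded 400/well; qHTS titration format.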
IL-1B inflam inh: inhibitors of inflammasome signaling (IL-1 beta secretion) | THP-1 LPS/ATP IL-1B secretion, AlphaLISA, 16 h; active compounds read low | activity change, % at 57.5 µM | 4.7% of 360,000 active | AID 743279; in the data active = activity change below about -50%; inconclusive = mostly about -30% to -49%
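Secreted IL-1B measured by AlphaLISA bead assay after 16 h compound exposure of THP-1 cells; compounds (final up to 57.5 uM) added 1 h before LPS (250 ng/mL) and ATP (1.25 mM) stimulation; lower signal means less secretion.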
ELG1 DNA repair: inhibitors of ELG1-dependent DNA repair in HEK293T cells | HEK293T ELG1-luciferase reporter, luminescence, 16 h; DNA damage induced by 5-fluorouridine | AID 504467 | 2.3% of 330,000 active | Potency, µM (top dose mostly 46.1 µM), inactives show top-dose activity change, negative = inhibition, most hits filed as inhibitors; also: potency is read from the fitted curve at half-maximal effect; nearly all actives have a fitted effect of over 55% in size
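DMSO vehicle served as the neutral condition. Each well held 2,000 cells given 5-fluorouridine plus compound; after 16 hr at 37 °C/5% CO2, ONE-Glo was added and luciferase measured 30 min later.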
DT40 TDP1 no CPT: qHTS for Inhibitors of human tyrosyl-DNA phosphodiesterase 1 (TDP1): qHTS in cells in absence of CPT; DT40 Tdp1-/- hTDP1 cells, no CPT, ATP luminescence, 48 h; Potency, µM (titrated, usually from 46.2 µM), inactives show at the top dose activity change, negative = growth inhibition, actives largely listed as inhibitors; 15% of 420,000 active; also: potency is read from the fitted curve at half-maximal effect; nearly all actives have a fitted effect of over 55% in size
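DT40 Tdp1-/-;hTDP1 cells, no CPT (DMSO vehicle only), 400 cells/well; compounds pin-transferred; ≥48 hr, 37 °C; CellTiter-Glo 30 min RT dark, luminescence read.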
HT1080-NT tox: kills 2HG-producing HT-1080-NT fibrosarcoma cells; HT-1080-NT fibrosarcoma viability, CellTiter-Glo ATP luminescence, 48 h; 1.6% of 360,000 active; AID 686970; Potency, µM (titrated, usually from 46.1 µM), inactives show top-dose activity, negative = less viability, hits mostly cytotoxic;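 also: NT is the 2HG producing partner of a matched IDH1 knockdown line; potency is read from the fitted curve at half-maximal effect; 0% = DMSO-treated cells and -100% = media-only wells without cells; nearly all actives have a fitted effect of over 55% in size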
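Read-out is CellTiter-Glo luminescence after 10 minutes at room temperature, following 48 hours' compound treatment of HT-1080-NT cells (750 cells/well, RPMI, 5% FBS, 37 degrees C).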
The depositor's hits bear a star; ? = inconclusive; nt = no result shown; ! = not active in a repeat; [ ] = dose if it differs, or a comment. Unless noted, calls follow the shape of the dose curve; as a rule, active = well fitted curve in the direction sought with a large enough effect; inconclusive = small, poorly fitted or top-dose-only effect, or another doubt; inactive = no such curve, though single readings can be large; an effect the other way counts as inactive or inconclusive. Unless noted, % is scaled to controls: 0 for no effect and ±100 for the full control effect.

SMILES	HT1080 IDH1KD tx	TDP1 cell CPT	IL-1B inflam inh	ELG1 DNA repair	DT40 TDP1 no CPT	HT1080-NT tox
Cc1ccccc1C(=O)Nc1ccnn1C1CCN(C(=O)c2ccoc2)CC1	2%	0%	6	2%	1%	5%
Clc1ccc(SCCOCCN2CCc3ccccc3C2)cc1	?	?	?	-11%	?	23µM*
O=C(NCCc1ccc(Cl)cc1)c1cccc(S(=O)(=O)N2CCCC2)c1	-15%	?	13	nt	?	-17%
COc1ccc(N(CC(=O)NC2CCCC2)C(=O)Cn2nnc(-c3ccc(F)cc3)n2)cc1	-2%	3%	-7	-29%	-26%	-12%
Cc1cc(O)ccc1N1C(=O)c2cccc3cc([N+](=O)[O-])cc(c23)C1=O	5%	?	17	-11%	?	-19%
COc1ccc(-n2c(=O)c(-c3cccs3)nc3cnc(N4CCN(C)CC4)nc32)cc1	nt	-25%	nt	nt	-18%	nt
COc1ccc(-c2cc(C(=O)NCC3CCCO3)c3ccccc3n2)cc1 (centres undefined)	-1%	?	6	-6%	?	4%
CC(=O)Nc1cccc(-c2cn3ccccc3n2)c1	10%	24%	0	?	9%	12%
CCOCCCNC(=O)c1ccc(-n2c(-c3ccccc3)cc3c2CCCC3)cc1	nt	9.2µM*	nt	nt	8.2µM*	nt
Cc1ccc(-n2ncc3c(=O)n(CC(=O)NCc4ccco4)cnc32)cc1	-30%	?	21	-7%	23µM*	-24%
Cc1cc(C)nc(NN2C(=O)/C(=C/c3ccccc3)SC2=S)n1	1%	-26%	3	16%	?	7%
CN(c1ccccc1)S(=O)(=O)c1ccc(C(=O)Nc2nnc(-c3ccco3)o2)cc1	?	15µM*	22	16µM*	21µM*	-15%
COc1cccc(NC(=O)N2CCN(c3nc(-c4cccc(OC)c4)cs3)CC2)c1	-27%	5.2µM*	-16	15µM*	5.2µM*	-3%
C#CCn1c(=NC(=O)c2sc3ccccc3c2Cl)sc2cc(S(N)(=O)=O)ccc21	0%	?	2	0%	?	-12%
CCC(=O)N1CCc2cc(Br)cc(S(=O)(=O)NCc3ccccc3)c21	nt	-3%	nt	nt	?	nt
Cc1nc(C)c(-c2ccc(SCC(=O)Nc3cccc(C)c3C)nn2)s1	nt	16µM*	nt	nt	21µM*	nt
CCCCNC(=O)CCSc1nc(-c2ccc3c(c2)OCO3)cc(C(F)(F)F)n1	nt	-13%	nt	nt	-13%	nt
CCCCCCCCCC(=O)NNC(=O)c1c(O)c2ccccc2n(CC)c1=O	-16%	?	17	-10%	8.2µM*	-1%
Cc1ccc(-c2nnn(CC(=O)N(c3ccc4c(c3)OCCO4)C(C(=O)NCC3CCCO3)c3ccc(F)cc3)n2)o1 (centres undefined)	-1%	-5%	65	-5%	?	-5%
COc1cc(Cl)cc(/C=C/c2ccc3cccc(O)c3n2)c1OC	0%	?	34	3%	23µM*	5%
CC(=O)Nc1ccc(-c2csc(NC(=O)Cc3ccccc3F)n2)cc1	-9%	?	-13	-3%	?	-1%
CCOC(=O)c1c(NC(=O)c2ccc(N3C(=O)[C@@H]4[C@H](C3=O)[C@H]3C=C[C@@H]4C3)cc2)sc2c1CC(C)CC2 (some centres undefined)	15%	-45%	-81*	-8%	1.2µM*	10%
O=C(CSc1ccc2ccccc2n1)N/N=C/c1ccc(O)cc1	?	?	56	-9%	?	?
O=C(COc1ccc(Br)cc1)NNC(=S)NC(=O)c1ccccc1[N+](=O)[O-]	-29%	?	30	7%	21µM*	-24%

From PubChem BioAssay
